Source: PubChem BioAssay (several laboratories)
aDG glyco act: alpha-DG glycosylation activation | Pro5-aDG cells, alpha-DG glycosylation AlphaScreen (IIH6); 0% Pro5, 100% B10-LARGE cell signal | actives 0.22% (n = 360,000) | AID 624168 | activation, % at 10 µM;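 active = activation of at least 8% versus controls, or a plate z-score of at least 8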;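 also: Pro5 are CHO cells carrying HIG-tagged alpha-DG that lacks glycosylation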
MPTP block: permeability transition pore inhibition; inhibition, % at 10 µM; actives 1.4% (n = 360,000); AID 602449; isolated mouse mitochondria, Ca2+ swelling absorbance, 30 min;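 active = inhibition of 50% or more, scaled per plate between neutral and stimulator controls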;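 also: 0% = DMSO wells given calcium and 100% = 1 mM EGTA wells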
Yeast superoxide: lowers age-related superoxide in aged yeast cells; S. cerevisiae aged cells, superoxide DHE fluorescence; stronger effect = lower value; AID 2690; actives 0.18% (n = 330,000); superoxide response (% of plate mean), % at 10 µM;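 active = superoxide response under a set limit, about three screen SD below normal, cut at about 65% in these data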;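 also: yeast aged for seven days with compound at 30 °C before DHE staining; 100% = average MFI of all compound-treated wells on the plate with controls excluded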
H9c2 protect: modulators protecting cardiomyocytes from myocardial damage | H9c2 cardiomyocytes, H2O2 injury protection, ATPLite, 2 h | protection from H2O2 cell death, % at 20 µM | actives 0.63% (n = 360,000) | AID 588492;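 active = compounds giving at least 50% protection of heart cells from peroxide-induced death in the single-dose screen, raw or plate-pattern-corrected value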;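 also: 0% = DMSO wells with peroxide and 100% = DMSO wells without peroxide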
FAS TE block: FAS thioesterase (human) inhibition; inhibition, % at 15 µM; actives 0.67% (n = 360,000); recombinant FAS-TE, OMFH fluorogenic substrate, fluorescence endpoint;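 active = compounds whose normalised, plate-corrected inhibition of enzyme fluorescence in the single-dose primary screen is 50% or more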;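 also: 0% = DMSO with enzyme and 100% = substrate without enzyme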
SUMO Mot1 rescue: inhibitors of SUMOylation pathway: yeast Mot1-301 growth rescue; S. cerevisiae Mot1-301 growth rescue, ATP luminescence, 38.5C; percent above DMSO median, 100 means doubled; growth rescue, % at 18.8 µM; actives 1% (n = 320,000);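 active = every valid replicate shows activation above 250% relative to neutral control wells; inactive = the rest, any valid replicate at or below 250%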;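 also: OY570 slx delta 5 strain wells were the positive control but not used for scaling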
Rh123 counter: membrane potential counter-screen of mitochondrial pore inhibitors; actives 78% (n = 5,000); shares compounds with MPTP block; isolated mitochondria, Rhodamine 123 fluorescence; inhibition, % at 10 µM; AID 624504; in the data active = inhibition above about 22%;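 also: 0% = DMSO vehicle and 100% = positive control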
MPTP swell DR: MPTP inhibition, dose response swelling confirmation | shares compounds with MPTP block | isolated mitochondria swelling, absorbance | IC50, µM | actives 58% (n = 780); in the data active = IC50 below about 20 µM
MPTP counter DR: active in counter-screen for permeability transition pore inhibitors; IC50, µM; AID 651564; shares compounds with MPTP block; actives 49% (n = 780); isolated mitochondria counterscreen, fluorescence read-out; in the data active = IC50 below about 80 µM
The depositor's hits bear a star; i = inactive; . = not tested or not shown. Hits are enriched below; roughly 3.8% of the tested compounds scored in any of these assays.

SMILES	aDG glyco act	MPTP block	Yeast superoxide	H9c2 protect	FAS TE block	SUMO Mot1 rescue	Rh123 counter	others
Nc1ccc(C(=O)OCC(=O)N2CCc3ccccc3C2)cc1[N+](=O)[O-]	0	1	94	1	23	-12	.
Cc1cccc(-c2noc(CNC(=O)c3ccco3)n2)c1	0	0	102	-3	-2	92	.
Cc1ccc(SCCNC(=S)Nc2ccccc2)cc1	0	6	96	-13	5	4	.
CCOc1ncccc1C(=O)N1CCN(C(c2ccccc2)c2ccccc2)CC1	1	0	95	2	11	158	.
CC(=O)Nc1ccc(NC(=O)C(C)OC(=O)c2ccccc2NS(=O)(=O)c2cccs2)cc1 (stereo not given)	0	-1	100	8	2	180	.
CCOC(=O)c1ccc(NC(=O)Nc2ccc3c(c2)OCCO3)cc1	0	74*	101	-14	14	-22	78*
Cc1c(C(=O)NC2CCOC2)oc2c(F)cccc12 (stereo not given)	0	-2	106	0	-6	10	.
O=C(Nc1cccc(Cl)c1)N1CCSc2cc(Cl)ccc21	0	76*	94	-14	24	3	88*
O=[N+]([O-])c1ccc2nc(/C=C/c3ccc(Cl)cc3)[nH]c2c1	1	90*	112	-18	39	72	80*
CN1CCc2c(sc(NC(=O)c3ccc(S(=O)(=O)N4CCc5ccccc54)cc3)c2C(N)=O)C1	.	.	115	.	.	10	.
CC(/C=C1\SC(=S)N(NS(=O)(=O)c2ccc(C)cc2)C1=O)=C\c1ccccc1	0	54*	115	-7	35	-7	41*
CC1CCCC(C)N1S(=O)(=O)c1ccc(NC(=O)CCN2C(=O)C3CC=CCC3C2=O)cc1 (stereo not given)	0	1	.	-2	-4	.	.
O=C(N/N=C/c1c[nH]c2ccccc12)c1cccc(Cl)c1	0	1	108	22	-1	-5	.
CCCCN(C(=O)c1cnc(C)cn1)c1c(N)n(CCC)c(=O)[nH]c1=O	0	-1	99	-7	-7	0	.
CCCCNS(=O)(=O)c1ccc(NC(=O)C(Sc2ccccc2)c2ccccc2)cc1 (stereo not given)	1	76*	86	-13	31	46	68*
Cc1cc(C(=O)CSc2nc3ccccc3c(=O)[nH]2)c(C)n1CC1CCCO1 (stereo not given)	8	81*	103	-14	2	-1	75*
Cc1ccc(S(=O)(=O)Nc2ccc3cc([N+](=O)[O-])ccc3c2[N+](=O)[O-])cc1	0	88*	.	-10	19	.	79*
S=C(Nc1ccc(Oc2ccccc2)cc1)N1CCN(c2ccccn2)CC1	0	80*	96	-7	22	.	79*
Cc1cc(OCC(=O)NNC(=S)NC(=O)c2ccc(Br)o2)ccc1Cl	0	6	95	26	4	23	.
N#Cc1ccccc1OCC(=O)NNC(=O)CCC1CCCC1	0	-1	105	4	3	-1	.
COc1cc(/C=N\NC(=O)C2COc3ccccc3O2)cc(OC)c1O (stereo not given)	0	1	i	-1	-3	20	.
CCOC(=O)C1=CC[C@H]2c3c(c4ccccc4n3C)C(=O)C1N2C	1	-2	101	10	-10	-14	.
CCOC(=O)CSc1nc2c(sc3ccc([N+](=O)[O-])cc32)c(=O)n1Cc1ccco1	0	2	110	6	36	14	.
CCOc1ccc(NC(=O)c2cc(=O)[nH]c3ccccc23)cc1	0	-1	102	-1	-3	43	.
Cc1ccc(N2CCN(S(=O)(=O)c3ccc4oc(=O)ccc4c3)CC2)cc1Cl	0	2	95	-7	-4	-15	.
SMILES	aDG glyco act	MPTP block	Yeast superoxide	H9c2 protect	FAS TE block	SUMO Mot1 rescue	Rh123 counter	others
O=C(C(=O)N1CCN(c2ccccc2)CC1)c1cccc(Br)c1	0	9	.	.	.	.	.
Cc1nc2ccccc2n1Cc1ccccc1	0	1	88	-9	-4	-15	.
Cc1cccc(NC(=O)Cn2cc(C(=O)C3CC3)c3ccccc32)c1C	0	56*	107	-4	2	6	51*
CCc1ccc(-c2cc3c(=O)n(CC(=O)NCCCN4CCC(Cc5ccccc5)CC4)nc(C)n3n2)cc1	-1	98*	128	-19	33	37	-3	MPTP swell DR=3*;MPTP counter DR=>80
NC1=NC[C@H](Cc2ccccc2)N1CCCCC1CCCCC1	0	82*	114	-22	-147	-29	48*
N#C/C(=N\Nc1ccc(Cl)cc1)C(=O)c1ccsc1	0	72*	112	-14	4	12	90*
COc1ccc([N+](=O)[O-])cc1NC(=S)NC(NC(=O)Cc1ccc(OC)c(OC)c1)C(Cl)(Cl)Cl (stereo not given)	0	66*	105	1	2	-1	51*
Cc1cccc(C(=O)NC(=S)NNC(=O)c2ccccc2Cl)c1	0	85*	174	25	-6	-18	-7
CCOc1cc(CNCCN2CCOCC2)ccc1OCc1ccccc1Cl	0	1	102	-4	-5	-9	.
N#C/C(=C(/O)c1ccc2c(c1)OCO2)c1nc2cc(C(F)(F)F)ccc2s1	0	84*	101	-11	7	5	94*
O=[N+]([O-])c1ccc(O)c(N=Cc2sc3ccccc3c2O)c1	0	60*	96	6	33	-22	67*
O=C(CN1CCCc2ccccc21)N/N=C/c1c(O)ccc2ccccc12	1	95*	94	40	35	-1	89*
Cn1c(=O)c(C(=O)Nc2ncccc2O)c(O)c2ccccc21	0	74*	92	-9	1	22	-8	MPTP swell DR=>100;MPTP counter DR=>80
Cc1cc(NC(=O)Nc2ccc(Cl)cc2)n(C)n1	0	2	102	-2	-3	6	.
CSCCC(NC(=O)COc1ccccc1)C(=O)OCc1ccc([N+](=O)[O-])cc1 (stereo not given)	0	-1	100	3	47	16	.
Cc1nn(-c2ccccc2)c(Cl)c1/C=C1\SC(=S)N(CCCCCC(=O)O)C1=O	0	6	87	-6	-150	-29	.
